In PubChem BioAssay (EPA / NIEHS):
Active and inactive are the calls of the source. How the source made its calls: active means hit-call score of the fitted dose curve at least 0.9, where 1 is the maximum; inactive means score below 0.9.

experiment: APR_HepG2_CellCycleArrest_24hr: Apredica 24-hour HepG2 Assay for Cell Cycle Arrest (AID 2282905); settings: imaging, actives raise or lower the signal
Summary of the method: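 Compounds at 0.39–200 uM (0.5% DMSO) for 24 h, then fixed and Hoechst 33342 stained. Cell-cycle analysis of nuclear DNA content by high-content imaging, fitted bidirectionally versus DMSO.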

outcome, inactive:
CCCCOC(=O)c1ccc(O)cc1
CCCCCCCC[Si](OCC)(OCC)OCC
Clc1cc(Cl)c2c(c1)N=C1CCCCCN1C2
COCC(C)OCC(C)OCC(C)O (stereo not drawn)
CCCCOC(=O)CC(CC(=O)OCCCC)(OC(C)=O)C(=O)OCCCC
OC12N=C(c3ccccc3)SC1Cc1cc(Cl)ccc12 (stereo not drawn)
O=C(O)c1ccccc1C(=O)OCc1ccccc1
CN1C(=O)CC[C@H]1c1cccnc1
Oc1ccccc1
Clc1ccccc1C(c1ccccc1)(c1ccccc1)n1ccnc1
CCN(Cc1cccnc1)C(=O)c1cccc(Cl)c1[C@]1(C)C(=O)N(Cc2ccc(OC)cc2OC)c2ccc(Cl)cc21
O=c1[nH]sc2ccccc12
O=C(O)c1ccccc1-n1cc(C(=O)O)c(=O)c2cc(Nc3c(F)cc(F)cc3Cl)c(Cl)cc21
CCCC(=O)OCCC(C)C
CC[C@@H]1C[C@H](N(Cc2cc(C(F)(F)F)cc(C(F)(F)F)c2)C(C)=O)c2cc(C(F)(F)F)ccc2N1C(=O)OC(C)C
C[C@]12CC[C@@H]3c4ccc(O)cc4CC[C@H]3[C@@H]1CC[C@H]2O
CC(C)(C)c1csc(-c2cc3cc(OCc4ccccc4CC(=O)O)ccc3o2)n1
Cc1oc2c(NC(=O)c3c(Cl)cccc3Cl)cccc2c1C(C)(C)O
O=C(O)Cc1cc(I)c(Oc2ccc(O)c(I)c2)c(I)c1
NC(=O)c1nc(-c2cccc(-c3cc(F)ccc3OCC(F)(F)C(F)(F)F)c2)n[nH]1
NCc1cccc(C2CCN(C(=O)c3ccc(C#Cc4ccccc4F)o3)CC2)c1
c1ccc2ccccc2c1
CCCCCCCCCCCCO
C[C@]12CC[C@@H]3c4ccc(O)cc4CC[C@H]3[C@@H]1CCC2=O
Cc1cn([C@H]2C[C@H](N=[N+]=[N-])[C@@H](CO)O2)c(=O)[nH]c1=O
Cc1cccc2ccccc12
CC1=CC(=O)/C(=C(/C)O)C(=O)O1
CN(C[C@@H](CC[N+]12CCC(C3CCCCC3)(CC1)CC2)c1ccc(Cl)c(Cl)c1)C(=O)c1cc(C(F)(F)F)cc(C(F)(F)F)c1
CCCOC(=O)c1cc(O)c(O)c(O)c1
Cc1ccc2oc(CN(Cc3ccccc3)C(=O)Nc3c(F)cc(F)cc3F)c(-c3ccc(Cl)cc3)c2c1
O=CCCCC=O

AC50, active:
CCCCCCCCCCCC[N+](C)(C)C 59 µM
Cc1cc2c(cc1C(F)(F)F)N(C(=O)Nc1ccc(Oc3cccnc3C)nc1)CC2 2.58 µM
CCN(CC)C(=O)c1cc(S(=O)(=O)Cc2ccccc2)c(N2CCC(c3ccccc3)CC2)cc1N(CC)CCN(C)C 75.9 µM
CC/C(=C(/CC)c1ccc(O)cc1)c1ccc(O)cc1 20.9 µM
Cc1occc1C(=O)Nc1ccc(C(=O)N2CCC(F)(F)/C(=C\C(=O)N3CCC(N4CCCCC4)CC3)c3ccccc32)cc1 34.9 µM
CCCCCCCCOC(=O)c1cc(O)c(O)c(O)c1 14.8 µM
CN(C)c1ccc(C(=C2C=CC(=[N+](C)C)C=C2)c2ccc(N(C)C)cc2)cc1 0.747 µM
